# System: HFF
# Assay: cell viability relative to DMSO control; higher = less cytotoxic
# Conditions: 1 µM; 72 h
# Experimental: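 Single-dose cytotoxicity screen of the MMV Pandemic Response Box at 1 uM on human foreskin fibroblasts (HFF), 72 h at 37 C. Viability measured by MTT (OD 550 nm) and normalised to the DMSO control (% survival).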
row,Structure (SMILES),cell viability
1,OB1OCc2cc(Cl)ccc21,68.1%
2,NC(=O)[C@@H]1CC[C@@H]2CN1C(=O)N2OS(=O)(=O)O,69.1%
3,Cc1nc(-c2ccc(C3N(C)c4ccc(F)cc4C(=O)N3c3ccccc3)s2)cs1 (configuration not stated),65.2%
4,O=C(CP(=O)(O)O)NCCc1cccc(Oc2ccccc2)c1,65.7%
5,O=C(O)[C@H]1C2CCC(CC2)[C@@H]1Nc1nc(-c2c[nH]c3ncc(F)cc23)ncc1F,67%
6,COc1cc(C)c2c(Oc3cccc(C(F)(F)F)c3)c(OC)cc(NC(C)CCCN)c2n1 (configuration not stated),61.2%
7,Nc1nc(O)c2ncn([C@@H]3O[C@H](CO)[C@@H](O)[C@H]3F)c2n1,68.9%
8,CN(C)CCCNC(=O)c1ccc(-c2cc(O)c3ncccc3c2)cc1,67.8%
9,CC(C)Oc1ccc(-n2cnc3cc(/C=C\c4ccc(C(C)(C)O)cc4)ccc32)cc1,64.2%
10,Fc1ccc(-c2nc(-c3c[nH]c4ccc(Br)cc34)[nH]c2-c2ccc(F)cc2)cc1,67.2%
11,O=S(=O)(Nc1ccc(-n2cccc2)cc1)c1ccc(Cl)c(Cl)c1,64.5%
12,CCC(C)NCC(O)Cn1c2ccc(Cl)cc2c2cc(Cl)ccc21 (configuration not stated),68.3%
13,Nc1cccc(-c2nc(N)nc(NC3Cc4ccccc4C3)n2)c1,68.2%
14,O=P(O)(O)C(CCCc1cccc(Oc2ccccc2)c1)S(=O)(=O)O (configuration not stated),74.4%
15,OCCC#Cc1nc(-c2ccc(F)cc2)c(-c2ccncc2)n1CCCc1ccccc1,81.7%
16,CC(C)(C)OC(=O)NCc1ccc(C(=O)N[C@H]2CCOC2=O)cc1,65.7%
17,CCCCc1ccc(S(=O)(=O)Nc2cc(C)on2)cc1,63.3%
18,Nc1nnnn1CCOc1c2[nH]c3ccc(Cl)cc3c2cc2c1[nH]c1ccc(Cl)cc12,65.4%
19,OC1O[C@H](CSc2ccc(F)cc2)[C@@H](O)[C@H]1O (some centres not stated),67.7%

row,Structure (SMILES),cell viability
1,Cc1ccc(NC(=O)c2ccc(CN3CCN(C)CC3)cc2)cc1Nc1nccc(-c2cccnc2)n1,50.1%
2,O=[N+]([O-])c1cn(Cc2nc(O)nc(O)c2Br)cn1,70.3%
3,O=C(O)C(Cc1c[nH]c2ccccc12)N1C(=O)c2ccccc2C1=O (configuration not stated),68.5%
4,CCCCCc1ccc(C(=O)NCCn2cc(CCCCCc3c[nH]c(N)n3)nn2)cc1,66.1%
5,NC(=O)c1ccc(I)c([N+](=O)[O-])c1,71.1%
6,CCCNc1ccc(S(=O)(=O)Nc2cc(C)on2)cc1,69.3%
7,CC(C)c1cc2c(cc1S(=O)(=O)O)[C@@]1(C)CCC[C@@](C)(C(=O)O)[C@@H]1CC2,64.8%
8,Nc1nc(=O)[nH]cc1F,64.8%
9,O=C1c2cccc3cccc(c23)C(=O)N1CC1CO1 (configuration not stated),63.8%
10,Nc1ccc2oc(=O)ccc2c1I,69.6%
11,N#Cc1c(F)c(Cl)c(NCc2ccccc2)c(C#N)c1F,66.6%
12,COc1cc(Cc2cc(N)nc(N)n2)cc(OC)c1OC,65.1%
13,FC(F)(F)c1cc(C(F)(F)F)c2ccc3nc(-c4nnco4)cn3c2n1,67.3%
14,Cc1c(OCC(F)(F)F)ccnc1C[S+]([O-])c1nc2ccccc2[nH]1 (configuration not stated),66.4%
15,NC(=O)c1cnc2ccc(S(=O)(=O)c3ccccc3)cc2c1Nc1ccc(O)cc1,59.5%
16,CCOC(=O)/C=C/[C@H](C[C@@H]1CCNC1=O)NC(=O)[C@H](CC)n1cccc(NC(=O)c2cc(C)on2)c1=O,68.3%
17,CCc1nc(N)nc(N)c1C#CC(C)c1cc(OC)cc(-c2ccncc2)c1 (configuration not stated),79.3%
18,NC(=O)C(c1ccccc1)(c1ccccc1)[C@H]1CCCN(CCc2ccc3c(c2)CCO3)C1,64%

# Reference: the supplement of paper PMC10941209
